According to the supplement of paper PMC13380429:

Tests used:
[1] = test system: Vero E6 infected with SARS-CoV-2; test: morphology score (similarity to uninfected cells); higher = more like uninfected cells; conditions: 24 h
[2] = test system: Vero E6 infected with SARS-CoV-2; test: SARS-CoV-2 infection rate relative to infected DMSO; higher = more infection, active = 60 or less; conditions: 24 h

Compound | morphology score [1] | SARS-CoV-2 infection rate [2]
CCCc1c2oc(C(=O)O)cc(=O)c2cc2c(=O)cc(C(=O)O)n(CC)c12 [nedocromil] (10 µM) | -0.0269 | 110% (inactive)
CCCNCCc1ccc(NS(=O)(=O)c2ccc(OC(F)(F)F)cc2)cc1 (10 µM) | -0.19 | 110% (inactive)
CN1CCN(CCCN2c3ccccc3Sc3ccc(Cl)cc32)CC1 [prochlorperazine] (10 µM) | 0.742 | 27.5% (active)
COc1cc2c(CCNC(C)=O)c[nH]c2cc1Cl [6-chloromelatonin] (10 µM) | 0.0228 | 104% (inactive)
COc1cc(C[C@H](C)[C@H](C)Cc2ccc3c(c2)OCO3)ccc1O [macelignan] (10 µM) | 0.185 | 102% (inactive)
CCN(CC)CCCCN1c2ccccc2Oc2ccc(Cl)cc21 (0.833333 µM) | 0.331 | 93% (inactive)
CC(=O)Nc1cccc(O)c1 [metacetamol] (10 µM) | 0.0448 | 97% (inactive)
CCCCCCOc1ccccc1C(N)=O [exalamide] (10 µM) | 0.105 | 108% (inactive)
CO/N=C(\C(=O)N[C@@H]1C(=O)N2C(C(=O)O)=C(CSc3nc(=O)c(O)nn3C)CS[C@H]12)c1csc(N)n1 [ceftriaxone] (10 µM) | -0.108 | 112% (inactive)
O=c1cc(N2CCOCC2)oc2c1ccc1ccccc12 (10 µM) | 0.258 | 110% (inactive)
CC(C)(C)CCN1C[C@@H]2[C@@H](CNC(=O)c3cc(Cl)cc(Cl)c3)[C@@H]2C1 (10 µM) | 0.324 | 86% (inactive)
CNC(=O)[C@H]1O[C@@H](n2cnc3c(NCc4cccc(I)c4)ncnc32)[C@H](O)[C@@H]1O (10 µM) | 0.156 | 100% (inactive)
Nc1ccc(-c2ccc3ncc4ccc(=O)n(-c5cccc(C(F)(F)F)c5)c4c3c2)cn1 [torin-2] (10 µM) | 0.162 | 86.5% (inactive)
Cc1ccc(NC(=O)c2cccc(C(C)(C)C#N)c2)cc1Nc1ccc2ncn(C)c(=O)c2c1 (0.833333 µM) | -0.0585 | 93.5% (inactive)
O=C(O)CCCNC(=O)c1cccnc1 [pikamilone] (10 µM) | 0.0672 | 100% (inactive)
Cc1cc(CCCOc2c(C)cc(-c3noc(C(F)(F)F)n3)cc2C)on1 [pleconaril] (10 µM) | -0.0431 | 108% (inactive)
N=C(N)NC(=N)Nc1ccccc1 [1-phenylbiguanide] (10 µM) | 0.219 | 86.5% (inactive)
O=C1C[C@@]2(C(=O)N1)C(=O)N(Cc1ccc(Br)cc1F)C(=O)c1cccn12 [ranirestat] (10 µM) | 0.148 | 94.5% (inactive)
C=CCOc1ccccc1OCC(O)CNC(C)C (stereo not given) [oxprenolol] (10 µM) | -0.183 | 114% (inactive)
CCCS(=O)(=O)Nc1ccc(F)c(C(=O)c2c[nH]c3ncc(-c4ccc(Cl)cc4)cc23)c1F [vemurafenib] (10 µM) | 0.25 | 85.5% (inactive)
CCN(Cc1ccc(Cl)nc1)/C(=C/[N+](=O)[O-])NC [nitenpyram] (10 µM) | 0.0591 | 101% (inactive)
COC(=O)[C@H](CC(C)C)NC(=O)c1ccc(NC[C@@H](N)CS)cc1-c1cccc2ccccc12 (10 µM) | -0.445 | 115% (inactive)
COc1cc(N2CCC(N3CCN(C)CC3)CC2)ccc1Nc1ncnc(Nc2ccccc2S(=O)(=O)C(C)C)n1 (0.833333 µM) | -0.0307 | 71% (inactive)
COc1cn(-c2ccc(-n3cccn3)cc2F)nc(-c2ccnn2-c2ccccc2)c1=O (10 µM) | 0.0337 | 112% (inactive)
CCN(CC)CCNC(=O)c1c(C)[nH]c(/C=C2\C(=O)Nc3ccc(F)cc32)c1C [sunitinib] (0.833333 µM) | 0.396 | 99% (inactive)
O=C(CCCCCN1C(=O)c2cccc3cccc(c23)C1=O)NO [scriptaid] (10 µM) | -0.255 | 120% (inactive)
CCOC(=O)c1ncc2[nH]c3cccc(OC(C)C)c3c2c1C (10 µM) | 0.286 | 88.5% (inactive)
C[C@]12CC[C@H](O)CC1=CC[C@@H]1[C@@H]2CC[C@]2(C)C(n3cnc4ccccc43)=CC[C@@H]12 [galeterone] (0.833333 µM) | -0.052 | 113% (inactive)
CC(NCCC(c1ccccc1)c1ccccc1)c1ccccc1 (stereo not given) [fendiline] (10 µM) | 0.771 | 44% (active)
CCC[C@H](NC(=O)[C@@H]1[C@H]2CCC[C@H]2CN1C(=O)[C@@H](NC(=O)[C@@H](NC(=O)c1cnccn1)C1CCCCC1)C(C)(C)C)C(=O)C(=O)NC1CC1 [telaprevir] (10 µM) | 0.229 | 106% (inactive)
